Experiment [1] in a line: Nuclear factor erythroid 2-related factor 2/antioxidant responsive element (Nrf2/ARE) small molecule agonists: qHTS cell viability counter screen in human keratinocytes (AID 1919968; active = well fitted curve in the direction sought with a large enough effect in the repeat runs; an effect the other way counts as inactive or inconclusive; also: nearly all actives have a fitted effect of over 55% in size). The gist of the method:
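Seed 1,500 KeratinoSens cells per well, then incubate 5 h at 37 C/5% CO2. Add compounds in DMSO and incubate 23 h. Add CellTiter-Fluor, wait 1 h and read fluorescence.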

The nature of experiment [2]: Nuclear factor erythroid 2-related factor 2/antioxidant responsive element (Nrf2/ARE) small molecule agonists: luciferase reporter gene qHTS assay in human keratinocytes (AID 1919969; also: nearly all actives have a fitted effect of over 35% in size). (In general: A reporter such as luciferase makes a cellular process visible.)
Experiment [3] concerns the target Gonadotropin-releasing hormone receptor (Homo sapiens) (UniProt P30968). As to the kind of experiment: Human gonadotropin-releasing hormone receptor (GnRHR) small molecule agonists, calcium flux assay in GnRHR-HEK293 cells (AID 1920063). Also: nearly all actives have a fitted effect of over 35% in size. The gist of the method:
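Cells: HEK293 stably expressing human GnRHR. Steps: overnight (18 h) culture, 1 h calcium dye loading at 37 C, compound addition, kinetic fluorescence read at 480/540 nm. Each compound tested at 15 concentrations in triplicate.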

The target of experiment [4] is KiSS-1 receptor (Homo sapiens) (UniProt Q969F8). Briefly: Human kisspeptin (KISS1R) small molecule agonists, calcium flux assay in KISS1R-HEK293 cells (AID 1920064; active = well fitted curve in the direction sought with a large enough effect in the repeat runs; an effect the other way counts as inactive or inconclusive). The gist of the method: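 Cells plated and incubated 18 h; dye added, 1 h at 37 C; compounds in DMSO pinned in; signal read at 480/540 nm every second for 3 min. Each compound tested at 15 concentrations in triplicate.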
A general note: A change in cytosolic calcium serves as a functional read-out for many receptors and channels.

Experiment [5] can be described thus: G protein-coupled receptor (GPCR) small molecule agonists, calcium flux assay: HEK293 wild type cell line counter screen (AID 1920065). The gist of the method:
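Counter-screen of the Tox21 10K library for non-specific calcium release: dye-loaded cells received compounds in DMSO and were monitored by kinetic fluorescence (480/540 nm, 3 min). Fifteen concentrations, run in triplicate.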

Experiment [6] in a line: p53 small molecule agonists, cell-based qHTS assay with human liver microsomes (AID 1963577).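 Also: p53 response element beta-lactamase reporter cells with liver microsomes plus NADPH.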 Put shortly: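 Reporter activation was measured by LiveBLAzer fluorescence intensity in p53RE-bla cells, which had been exposed to compounds for 16 h at 37 C alongside 0.5 mg/mL human liver microsomes and 0.5 mg/mL NADPH (final concentrations).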
For orientation: In qHTS, concentration-response curves come from the screen itself.

Experiment [7] can be described thus: p53 small molecule agonists, cell-based qHTS assay with rat liver microsomes (AID 1963578). Put shortly: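 Compound in DMSO added to p53RE-bla cells 5 h post-plating; rat microsomes/NADPH 0.5 mg/mL final; 16 h, 37 C; LiveBLAzer 2 h RT.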
Experiment [8] in a line: p53 small molecule agonists, cell-based qHTS assay with human liver microsomes: qHTS cell viability counter screen (AID 1963579). Also: nearly all actives have a fitted effect of over 45% in size. Put shortly: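 HLM-supplemented (0.5 mg/mL final) and NADPH-supplemented (0.5 mg/mL final) p53RE-bla cultures, 4,000 cells per well, were dosed with compounds in DMSO for 16 h at 37 C; luminescent ATP detection (CellTiter-Glo, 30 min, room temperature) quantified surviving cells.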

A short description of experiment [9]: p53 small molecule agonists, cell-based qHTS assay with rat liver microsomes: qHTS cell viability counter screen (AID 1963580). Also: nearly all actives have a fitted effect of over 45% in size. The gist of the method: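 Viability is assessed in parallel with the p53 reporter read: HCT-116 p53RE-bla cells receive compounds plus rat microsomes and NADPH (0.5 mg/mL final apiece), incubate 16 h at 37 C, and then CellTiter-Glo luminescence is recorded.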

The nature of experiment [10]: p53 small molecule agonists, cell-based qHTS assay: qHTS cell viability counter screen (AID 1963581). Also: nearly all actives have a fitted effect of over 45% in size. The gist of the method: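 Cells: HCT-116 with p53 response element-driven beta-lactamase. Treatment: 16 h, 37 C, compounds in DMSO. Read: CellTiter-Glo luminescence after 30 min RT.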
The nature of experiment [11]: p53 small molecule agonists, cell-based qHTS assay (AID 1963582; active = well fitted activation curve with a large enough effect in the signal ratio in the repeat runs, not every such curve was filed as active; the % refers to the signal ratio). Put shortly: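 Quantitative HTS in p53RE-bla cells: after a 5 h settling period, compounds delivered in DMSO were left on cells for 16 h at 37 C, and reporter induction was measured as fluorescence following 2 h substrate loading.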
Experiment [12] can be described thus: cAMP Responsive Elements (CRE) small molecule agonists, cell-based qHTS assay (AID 1963590). The gist of the method:
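Agonist mode qHTS in CRE-bla HEK 293T cells: compounds dosed from DMSO for 3 h at 37 C/5% CO2, followed by LiveBLAzer B/G FRET substrate for 2 h at room temperature.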

A short description of experiment [13]: cAMP Responsive Elements (CRE) small molecule antagonists, cell-based qHTS assay (AID 1963591; active = well fitted inhibition curve with a large enough effect in the signal ratio in the repeat runs, not every such curve was filed as active; the % refers to the signal ratio). Put shortly: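 Antagonist mode: test compounds are co-incubated with the adenylyl cyclase activator NKH477 (0.25 uM final) on CRE-bla HEK293T cells for 3 h at 37 °C, followed by LiveBLAzer substrate loading.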
Experiment [14] concerns the target Beta-2 adrenergic receptor (Homo sapiens) (UniProt P07550). Briefly: Adrenergic beta2 receptor (ADRB2) small molecule antagonists, cell-based qHTS assay (AID 1963592). Also: series mostly up to about 92 µM; nearly all actives have a fitted effect of over 50% in size. The gist of the method:
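Cells (CHO, stable ADRB2 overexpression) incubated 18-20hr at 37C; compounds added from DMSO; agonist mix (1nM isoproterenol, 100uM IBMX, 25uM Ro-20-1724) added; 0.5hr RT; d2-cAMP and anti-cAMP-cryptate added; 1hr RT; 665/615 nm read.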

For experiment [15] the target is unchanged. Briefly: Adrenergic beta2 receptor (ADRB2) small molecule agonists, cell-based qHTS assay (AID 1963593).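 Also: CHO cells stably overexpressing human ADRB2.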 The gist of the method:
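CHO cells stably over-expressing ADRB2 were plated overnight at 37C, then dosed with compounds plus a stimulation mix containing 100uM IBMX and 25uM Ro-20-1724 for 0.5hr at room temperature. cAMP was measured by HTRF competition, 1hr.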

The target in experiment [16] is D(2) dopamine receptor (Homo sapiens) (UniProt P14416). As to the kind of experiment: Dopamine D2 receptor (DRD2) small molecule antagonists, cell-based qHTS assay (AID 1963595; active = well fitted inhibition curve with a large enough effect in the signal ratio in the repeat runs, with a control signal flat; the % refers to the signal ratio). The gist of the method:
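Antagonist mode in DRD2-HEK293 cells: after compound addition with 0.1 mM Ro20-1724, cells received quinpirole (12 nM) and NKH477 (200 nM) for 30 min at room temperature; HTRF cAMP read after 1 h detection.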

For experiment [17] the target is unchanged. Briefly: Dopamine D2 receptor (DRD2) small molecule agonists, cell-based qHTS assay (AID 1963594). Also: nearly all actives have a fitted effect of over 35% in size. Also: potency is read from the fitted curve at half-maximal effect. Put shortly:
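HEK293 cells stably expressing human DRD2, pre-treated with PDE inhibitor Ro20-1724 (0.1 mM final) and compound 10 min at room temperature, then stimulated with NKH477 (200nM […]) for 30 min. cAMP read by HTRF (665/620 nm).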

A number with no mark means an inactive call. Results filed as inconclusive are left out. Activity calls are given as the source filed them. Unless noted, calls follow the shape of the full dose curve.

This is an account of results in PubChem BioAssay (Tox21).

Sequence of Gonadotropin-releasing hormone receptor (Homo sapiens) (P30968 whole entry, looked up): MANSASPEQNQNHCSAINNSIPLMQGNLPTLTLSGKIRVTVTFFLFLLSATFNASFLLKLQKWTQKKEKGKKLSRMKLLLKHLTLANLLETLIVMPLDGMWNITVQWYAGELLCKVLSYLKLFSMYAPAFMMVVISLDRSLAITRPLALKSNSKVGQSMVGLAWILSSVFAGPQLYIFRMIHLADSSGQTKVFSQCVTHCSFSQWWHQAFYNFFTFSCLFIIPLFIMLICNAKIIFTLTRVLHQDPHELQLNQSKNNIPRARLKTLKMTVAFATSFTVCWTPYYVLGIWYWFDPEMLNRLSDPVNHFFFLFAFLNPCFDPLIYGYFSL
Sequence of D(2) dopamine receptor (Homo sapiens) (P14416 whole entry, looked up): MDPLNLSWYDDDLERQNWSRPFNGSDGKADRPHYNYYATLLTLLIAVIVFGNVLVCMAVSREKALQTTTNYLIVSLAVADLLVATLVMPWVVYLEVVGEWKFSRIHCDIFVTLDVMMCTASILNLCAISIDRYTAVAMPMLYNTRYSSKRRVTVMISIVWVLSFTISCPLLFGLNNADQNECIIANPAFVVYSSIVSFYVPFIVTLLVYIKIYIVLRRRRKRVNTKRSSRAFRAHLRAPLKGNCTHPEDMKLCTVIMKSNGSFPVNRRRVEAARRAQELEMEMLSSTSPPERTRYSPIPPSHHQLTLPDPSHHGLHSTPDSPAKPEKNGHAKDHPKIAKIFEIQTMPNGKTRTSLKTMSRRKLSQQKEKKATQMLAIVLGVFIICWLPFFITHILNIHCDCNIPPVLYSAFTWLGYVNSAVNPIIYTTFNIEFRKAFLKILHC
Sequence of Beta-2 adrenergic receptor (Homo sapiens) (P07550 whole entry, looked up): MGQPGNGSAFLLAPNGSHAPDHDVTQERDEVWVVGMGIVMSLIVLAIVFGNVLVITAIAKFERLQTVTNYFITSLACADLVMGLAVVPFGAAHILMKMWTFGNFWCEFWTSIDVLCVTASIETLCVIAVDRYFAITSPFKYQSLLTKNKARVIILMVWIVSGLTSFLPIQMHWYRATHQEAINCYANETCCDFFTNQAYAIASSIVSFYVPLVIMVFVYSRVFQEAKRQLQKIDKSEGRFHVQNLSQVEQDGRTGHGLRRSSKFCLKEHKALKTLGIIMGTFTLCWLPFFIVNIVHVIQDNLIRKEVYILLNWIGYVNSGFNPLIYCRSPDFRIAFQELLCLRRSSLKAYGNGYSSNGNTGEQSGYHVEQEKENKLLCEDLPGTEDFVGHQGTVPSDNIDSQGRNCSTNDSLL
Sequence of KiSS-1 receptor (Homo sapiens) (Q969F8 whole entry, looked up): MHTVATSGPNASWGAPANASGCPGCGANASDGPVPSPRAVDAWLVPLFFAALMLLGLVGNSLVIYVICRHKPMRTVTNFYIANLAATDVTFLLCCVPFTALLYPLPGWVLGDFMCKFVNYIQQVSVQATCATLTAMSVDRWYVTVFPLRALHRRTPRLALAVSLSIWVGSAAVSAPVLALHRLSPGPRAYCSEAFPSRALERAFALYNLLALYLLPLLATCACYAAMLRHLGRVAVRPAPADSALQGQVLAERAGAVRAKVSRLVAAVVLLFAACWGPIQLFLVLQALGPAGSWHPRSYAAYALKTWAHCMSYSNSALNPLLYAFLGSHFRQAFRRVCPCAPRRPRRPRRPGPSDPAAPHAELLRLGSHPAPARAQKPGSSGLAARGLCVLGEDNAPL

`NC(N)=NC(=O)Cc1c(Cl)cccc1Cl`: the Potency result in experiment [1], in [2], in experiment [3], in experiment [6], in experiment [7] and in experiment [8] was “inactive” in each case. In addition, the Potency result in experiment [9], in [10], in [11], in experiment [12], in experiment [13] and in [14] was “inactive” in each case. In addition, the Potency result in experiment [15] and in [16] was “inactive” throughout. Also, the outcome in [4] and in experiment [5] was inactive.
In the case of `Cc1cn[nH]c1`, the Potency result in [1], in experiment [2], in experiment [3], in experiment [6], in [7] and in experiment [8] was “inactive” each time. For the same compound, the Potency entry in experiment [9], in experiment [10], in [11], in [12], in experiment [13] and in experiment [14] was “inactive” each time. Further, the Potency entry in experiment [15], in experiment [17] and in experiment [16] was “inactive” each time. The outcome in experiment [4] and in [5] was inactive.
Consider `CNCCc1ccccn1`, for which the Potency result in experiment [1], in experiment [2], in experiment [3], in experiment [6], in [7] and in experiment [8] was “inactive” in each case. Moreover, the Potency entry in experiment [9], in experiment [10], in experiment [11], in experiment [12], in experiment [13] and in [14] was “inactive” each time. In addition, the Potency result in experiment [15] was “inactive”. Moreover, the outcome in [4] and in [5] was inactive.
Turning to `CC[C@@H](CO)NCCN[C@@H](CC)CO`, the Potency result in experiment [1], in [2], in experiment [3], in experiment [6], in [7] and in [8] was “inactive” throughout. Moreover, the Potency entry in experiment [9], in experiment [10], in experiment [11], in experiment [12], in [13] and in [14] was “inactive” throughout. Moreover, the Potency result in experiment [17] and in [16] was “inactive” each time. Further, the result in [4] and in experiment [5] was inactive.
In the case of `CCCN(CCC)C(=O)C(CCC(=O)O)NC(=O)c1ccccc1` (stereo not drawn), the Potency entry in [1], in [2], in experiment [3], in experiment [6], in experiment [7] and in [8] was “inactive” throughout. For the same compound, the Potency result in experiment [9], in experiment [10], in [11], in experiment [12], in [13] and in [14] was “inactive” in each case. Besides, the Potency result in experiment [15] and in experiment [16] was “inactive” throughout. Moreover, the outcome in experiment [4] and in experiment [5] was inactive.
Take `NCC1CCC(C(=O)Oc2ccc(CCC(=O)O)cc2)CC1` (stereo not drawn): the Potency entry in [1], in experiment [2], in [3], in [6], in [7] and in experiment [8] was “inactive” each time. The Potency entry in experiment [9], in [10], in experiment [11], in experiment [12], in experiment [13] and in [14] was “inactive” each time. In addition, the Potency result in experiment [17] and in [16] was “inactive” each time. Also, the outcome in experiment [4] and in experiment [5] was inactive.
Turning to `CCCNC(C)C(=O)Nc1ccccc1C` (stereo not drawn), the Potency entry in experiment [1], in [2], in experiment [3], in experiment [6], in experiment [7] and in experiment [8] was “inactive” in each case. The Potency entry in experiment [9], in experiment [10], in experiment [11], in [12], in experiment [13] and in experiment [14] was “inactive” each time. Further, the Potency result in experiment [15] and in experiment [16] was “inactive” in each case. Also, the result in experiment [4] and in experiment [5] was inactive. Also, the Potency in experiment [17] was 14.4 µM (active).
